Most compounds without a hit are left out; they make up all but 6.9% or so of the library.
KB-3-1 cytotox = kills parental KB-3-1 adenocarcinoma cells | KB-3-1 viability, CellTiter-Glo ATP luminescence, 72 h | Potency, µM (doses to about 46.1 µM), most hits filed as cytotoxic | 1.4% of 400,000 active | AID 1347075; further: potency means the concentration at half of the fitted maximal effect; on the % scale 0 is the no-effect control and ±100 the full control effect; nearly all actives have a fitted effect of over 60% in size
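KB-3-1 cells, DMEM (no phenol red) + 10% FBS; compound by pin transfer, 72 h, 37 °C. Readout: CellTiter-Glo luminescence after 10 min. Data normalized, curve-fitted.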
SW480 rerep = inducers of DNA re-replication in SW480 colon cancer cells; Potency, µM (series often up to 46.1 µM), without a hit: at the highest dose re-replication activation, most hits filed as activators; 1.8% of 340,000 active; AID 624297; SW480 DNA re-replication, Hoechst DNA content imaging, 48 h; further: potency means the concentration at half of the fitted maximal effect; % of control where 0% means no effect; nearly all actives have a fitted effect of over 55% in size
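DNA re-replication was detected as more nuclei of elevated Hoechst intensity after 48 hr exposure to compound (23 nL pinned per well of 250 cells).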
Giardia killer = kills Giardia lamblia; activity change, % at 7.66 µM, hits read low; 0.15% of 340,000 active; Giardia lamblia trophozoite viability; AID 540267; in the data active means activity change below about -80%; inconclusive means between about -30% and that limit;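 further: parasites exposed to compound for two days anaerobically before the ATP read; on the % scale 0 is the no-effect control and ±100 the full control effect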
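ATP-content bioluminescence gauges trophozoite survival. Cells (100/well) receive compound and incubate anaerobically for 48 hrs at 37 deg C; detection reagent follows for 15-30 min at room temperature.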
S-ASM inh = inhibitors of human secretory acid sphingomyelinase; 0.006% of 340,000 active; placental ASM, HMU-PC fluorogenic substrate, 60 min; Potency, µM (titrated, usually from 57.5 µM), for inactives: at the highest dose activity change, negative = inhibition, actives largely listed as inhibitors; AID 504937; further: potency means the concentration at half of the fitted maximal effect
Target sequence (P17405 47-631 limits assumed): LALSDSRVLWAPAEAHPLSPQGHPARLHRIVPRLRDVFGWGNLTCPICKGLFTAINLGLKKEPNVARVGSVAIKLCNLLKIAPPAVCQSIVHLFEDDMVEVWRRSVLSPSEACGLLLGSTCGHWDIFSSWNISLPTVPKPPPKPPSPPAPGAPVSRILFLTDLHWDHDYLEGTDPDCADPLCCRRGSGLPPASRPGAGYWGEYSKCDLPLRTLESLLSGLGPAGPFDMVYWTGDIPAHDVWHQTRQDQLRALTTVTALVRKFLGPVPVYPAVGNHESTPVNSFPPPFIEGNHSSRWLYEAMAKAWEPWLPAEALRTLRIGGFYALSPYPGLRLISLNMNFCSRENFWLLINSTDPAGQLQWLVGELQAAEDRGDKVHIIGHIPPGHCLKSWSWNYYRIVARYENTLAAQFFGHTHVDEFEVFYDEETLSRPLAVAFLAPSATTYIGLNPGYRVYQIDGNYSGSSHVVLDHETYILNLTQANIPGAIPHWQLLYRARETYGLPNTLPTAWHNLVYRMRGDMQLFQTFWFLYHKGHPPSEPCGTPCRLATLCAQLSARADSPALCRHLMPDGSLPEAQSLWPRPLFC
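qHTS format. ASM enzyme prepared from human placenta hydrolyses the fluorogenic substrate HMU-PC0 (9 uM final) over 60 min at 37 °C after a 10 min compound preincubation.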
MCF10A rereplic = inducers of DNA re-replication in MCF 10A breast cells; MCF 10A DNA re-replication, Hoechst nuclear intensity, 48 h; Potency, µM (series often up to 46.1 µM), for inactives: at the top dose activity, positive = re-replication, actives largely listed as activators; 2.9% of 350,000 active; AID 624296; further: potency means the concentration at half of the fitted maximal effect; % of control where 0% means no effect; nearly all actives have a fitted effect of over 50% in size
KB-V1 cytotox = kills drug-selected multidrug resistant KB-V1 cells; 3.4% of 400,000 active; Potency, µM (highest dose often 46.1 µM), actives largely listed as cytotoxic; KB-V1 MDR cells viability, CellTiter-Glo, 72 h; further: potency means the concentration at half of the fitted maximal effect; on the % scale 0 is the no-effect control and ±100 the full control effect; nearly all actives have a fitted effect of over 60% in size
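Cytotoxicity via CellTiter-Glo luminescence after 72 h compound exposure at 37 degrees C. Cells: drug-selected KB-V1 line, DMEM phenol-red free plus 10% FBS. Compounds tested at multiple concentrations; normalized data fitted to concentration-effect curves.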
Numbers without * were called inactive; i = inactive; ? = inconclusive; · = no result shown; [ ] = another dose, or the depositor's remark. Unless noted, the call rests on the fitted dose curve; in most records, active means well fitted curve in the direction sought with a large enough effect; inconclusive means small, poorly fitted or top-dose-only effect, or another doubt; inactive means no such curve, though single readings can be large; an effect the other way counts as inactive or inconclusive.

SMILES	KB-3-1 cytotox	SW480 rerep	Giardia killer	S-ASM inh	MCF10A rereplic	KB-V1 cytotox
CN(Cc1ccccc1)C(=O)c1ccc2c(c1)N(Cc1ccc(Cl)cc1)C(=O)c1ccccc1S2=O (centres undefined)	16µM*	·	·	·	·	?
CC(=O)Nc1nnc(SCc2cc(=O)c3cc(C)ccc3[nH]2)s1	i	·	·	·	·	?
c1coc(CNc2nc(NCc3ccco3)c3ccccc3n2)c1	i	·	·	·	·	i
Cc1ccc2c(CSc3nnc4ccccn34)cc(=O)oc2c1C	i	-13%	8	3%	-1%	16µM*
COC(=O)[C@@]1(Sc2ccc(C)cc2)CC(=O)N(c2ccccc2)[C@@H]1c1ccccc1	?	·	·	·	·	16µM*
Cc1cc(C)nc(SCCCn2c(=O)[nH]c3ccccc32)n1	i	-4%	0	0%	1%	9.2µM*
O=[N+]([O-])c1ccc(Cl)c(CN2CCCCCC2)c1	i	-5%	18	0%	?	i
COc1ccccc1N1CCN(C(=O)C2CCN(S(=O)(=O)c3cnc[nH]3)CC2)CC1	i	·	·	·	·	i
NCc1csc(Nc2ccc(C(=O)c3ccccc3)cc2)n1	5.8µM*	·	·	·	·	?
CCc1nnc(NC(=O)c2ccc(N(C)S(=O)(=O)c3ccccc3)cc2)s1	i	-8%	-5	5%	-3%	6.5µM*
CC(=O)c1ccc(-c2cc(C3C4C=CCC(C)C4C(=O)N3Cc3ccccc3)ccc2F)cc1 (centres undefined)	·	·	17	·	·	·
COC(=O)c1ccccc1NC(=O)CSc1nc2sc3c(c2c(=O)[nH]1)CCCC3	·	·	-2	·	·	·
Cc1ccc(S(=O)(=O)N2CCCCC2)cc1NC(=O)C1CCC1	i	6%	3	1%	10%	23µM*
CCCCn1c(N)c(N(CC(C)C)C(=O)c2cc(C)oc2C)c(=O)[nH]c1=O	?	-31%	1	-1%	3%	?
COc1ccc2c(Cn3cnc4cc([N+](=O)[O-])ccc4c3=O)cc(=O)oc2c1	4.6µM*	5.8µM*	6	-2%	9.2µM*	4.6µM*
O=C1/C(=C\c2ccco2)CCC/C1=C\c1ccco1	i	?	-6	-7%	21µM*	i
Cc1ccc(C(=O)COC(=O)C(Cc2c[nH]c3ccccc23)NC(=O)c2ccc(C(C)(C)C)cc2)cc1 (centres undefined)	i	·	·	·	·	i
Nc1c(C(=O)Nc2ccc3c(c2)OCCO3)nnn1Cc1ccc(Cl)cc1	i	-4%	1	2%	3%	i
CCOC(=O)CSc1c(-c2cccs2)[nH]c2ccccc12	?	?	8	-10%	23µM*	?
O=C1CN(C(=O)Cc2ccc(F)cc2)C(c2ccccc2)c2cc(Cl)ccc2N1 (centres undefined)	i	·	·	·	·	i
CCn1nc(NC(=O)c2ccco2)c2cc3cc(C)ccc3nc21	i	18µM*	5	456%	?	?
O=C(CCl)NCc1c(Cl)cccc1-n1cccc1	i	25%	-16	4%	18µM*	i
Cc1ccc2nc(-c3ccc(SCC(=O)Nc4nnc(C)s4)nc3)[nH]c2c1	i	?	-7	4%	18µM*	i
CS(=O)(=O)c1ccc(C(=O)NCCN2C(=O)S/C(=C\c3cccnc3)C2=O)cc1[N+](=O)[O-]	?	2.1µM*	13	-1%	13µM*	i
C[C@H]1CN([C@@H](C)CO)C(=O)CCCn2nncc2CO[C@H]1CN(C)S(=O)(=O)c1ccc2c(c1)OCCCO2	i	·	·	·	·	?
SMILES	KB-3-1 cytotox	SW480 rerep	Giardia killer	S-ASM inh	MCF10A rereplic	KB-V1 cytotox
CCN(Cc1ccccc1)C(=O)Cn1c(C(C)O)nc2ccccc21 (centres undefined)	i	-32%	9	18%	0.73µM*	i
Cc1ccc(-c2cc(-c3ccc4c(c3)OCO4)c(C#N)c(N)n2)o1	i	21µM*	23	i	21µM*	i
Cc1ccc(S(=O)(=O)C[C@@H]2OC3CCCCC3N2S(=O)(=O)c2ccc(C)cc2)cc1 (some centres undefined)	i	·	·	·	·	?
CCCCN(CCCN)c1ccc(Br)cn1	·	·	-9	·	·	·
CC(CCc1ccccc1)NC(=O)c1ccc(NC(=O)c2cccc(Br)c2)cc1 (centres undefined)	i	?	14	-3%	18µM*	2.1µM*
CCc1ccc2ncc3c(-c4ccccc4)nn(-c4ccccc4)c3c2c1	i	·	·	·	·	i
Nc1nc2c(c(=O)[nH]1)N(C=O)[C@H](CNc1ccc(C(=O)N[C@@H](CCC(=O)O)C(=O)O)cc1)CN2	·	?	·	·	-2%[20.6 µM]	·
CCCCN(CCCC)C(=O)CSc1nnc2n(C)c(=O)c3c4c(sc3n12)CCCC4	?	1%	-9	0%	-10%	23µM*
O=C(Nc1cccn(Cc2c(F)cccc2Cl)c1=O)NC1CCCCC1	2.6µM*	18µM*	2	-2%	21µM*	?
O=C(Cn1nc(-c2nn(CC(=O)c3ccccc3)c3[n+]2CCCCC3)[n+]2c1CCCCC2)c1ccccc1	i	-33%	-6	5%	7%	?
CN(C)Cc1c(O)ccc2c(=O)c(-c3ccc(Cl)cc3)coc12	i	?	0	81%	0%	i
COC(=O)c1ccc(NS(=O)(=O)c2ccc3[nH]c4c(c3c2)CCCC4)cc1	i	·	·	·	·	i
COc1ccc(C2/C=C\CN(C(=O)CC(C)(C)C)C(C)C(=O)N2Cc2ccc(F)cc2)cc1 (centres undefined)	·	·	-21	·	·	·
COc1cccc(C(=O)Nc2ccccc2-c2ccccc2)c1	i	-2%	-23	1%	-3%	i
CCN1CCN(c2ccc(S(=O)(=O)N3CCCCC3)cc2NC(=O)c2ccc(F)cc2)CC1	i	?	-6	4%	7.3µM*	i
CC1=C(C)/C(=N/OC(=O)c2cccc([N+](=O)[O-])c2)C=CC1=O	i	8.2µM*	-2	-3%	8.2µM*	i
O=C(Nc1ccccc1)OCCOc1ccc(Br)cc1	i	22%	-1	-3%	18µM*	i
COc1ccccc1C(=O)COC(=O)Cc1n[nH]c(=O)c2ccccc12	i	-5%	3	3%	-2%	i
CCN(CC)CCCN1C(=O)c2oc3ccccc3c(=O)c2C1c1cccnc1 (centres undefined)	i	-7%	17	19%	21%	i

Screening data deposited in PubChem by National Center for Advancing Translational Sciences (NCATS).
